Compounds with a hit are over-represented: about 6.5% of the library has one in this group of screens.
LASV entry inh: Lassa virus entry inhibition; Lassa virus pseudotype entry inhibition, cell reporter; Potency, µM (series often up to 37.9 µM), usual class: inhibitors; 1.2% of 300,000 active; AID 540256; calls by dose curve; tested in HEK293 cells; note: nearly all actives have a fitted effect of over 50% in size
HCMV inh: blocks human cytomegalovirus replication. AID 1259415. 4.5% of 410,000 active. HFF cells, HCMV-luciferase reporter, 72 h; hits give low values. activity change, negative = inhibition, % at 57.5 µM; in the data active = activity change below about -60%; inconclusive = no clear call, values can overlap the other calls; inactive = above about -39%
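Human foreskin fibroblasts infected with luciferase-reporter HCMV at MOI 1 PFU/cell, compounds at two doses. Luciferase measured 72 h post infection; normalized to buffer-only basal and Salinomycin (10uM) controls.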
VACV mCherry inh: inhibitors of vaccinia virus infection (mCherry reporter signal). Vaccinia virus mCherry reporter infection, fluorescence. Potency, µM (top dose mostly 36.5 µM), usual class: inhibitors. 0.63% of 310,000 active; calls by dose curve; tested in A549 cells; note: nearly all actives have a fitted effect of over 35% in size
Marburg entry inh: Marburg virus entry inhibition. Marburg virus pseudotyped entry inhibition, cell reporter. Potency, µM (titrated, usually from 37.8 µM), usual class: inhibitors. 1.8% of 300,000 active. AID 540276; calls by dose curve; tested in HEK293 cells
FMDV antiviral: blocks foot and mouth disease virus; AID 1159524; 1.2% of 410,000 active; Potency, µM (doses to about 57.9 µM), hits mostly inhibitors; FMDV antiviral cell-based qHTS; calls by dose curve; tested in HEK293T cells; note: read-out not given here; nearly all actives have a fitted effect of over 45% in size
Vaccinia Venus: vaccinia inhibition (Venus reporter); Vaccinia virus Venus reporter expression, fluorescence; 0.46% of 330,000 active; Potency, µM (series often up to 36.5 µM), usual class: inhibitors; AID 720580; calls by dose curve; tested in A549 cells; note: nearly all actives have a fitted effect of over 30% in size
Numbers stand for hits; 0 = inactive; ? = inconclusive; - = not tested or not shown; + = active, no number; [ ] = remark or other dose.

SMILES | LASV entry inh | HCMV inh | VACV mCherry inh | Marburg entry inh | FMDV antiviral | Vaccinia Venus
O=C(CCc1cn(Cc2ccccc2Cl)c2ccccc12)NC1CCCCC1 | 0 | -72.1 | 0 | - | 0 | 0
CCN=c1scc(-c2ccco2)n1/N=C/c1ccc(OC)c(O)c1 | ? | 0 | 0 | 0 | 0 | 0
CCOC(=O)Cc1ccc(NC(=O)c2cccc([N+](=O)[O-])c2)cc1 | - | -60 | 0 | - | 0 | 0
Cc1ccc(NC(=O)Cn2c(=O)n(CCCC(=O)NCc3ccc4c(c3)OCO4)c(=O)c3ccccc32)cc1 | 0 | 0 | 0 | 0 | 0 | 0
CC(=O)c1c(C)[nH]c(C(=O)CSc2nnc(-c3ccco3)o2)c1C | ? | 0 | 0 | 11µM | ? | 0
S=c1[nH]nc(COc2ccccc2)n1/N=C/C=C/c1ccccc1 | ? | 0 | 0 | 0 | 0 | 0
CC(C)n1c(CN(C)Cc2ccccc2)nc2c1c(=O)n(C)c(=O)n2C | ? | -89 | 0 | ? | 18µM | 0
CCN(CC)C(=O)C1CCCN(c2ncnc3c2cnn3-c2cccc(C)c2)C1 (stereo unspecified) | 0 | 0 | 0[1.46 µM] | ? | 14.1µM | 0
CCCn1c2c(c(O)c(C(=O)NCCCN(CC)CC)c1=O)CCCC2 | 0 | 0 | 0 | 10µM | 0 | 0
O=C(OCc1ccccc1)c1ccc(NCc2cc(O)ccc2O)cc1 | 2.5µM | -87 | 10µM | ? | 10µM | ?
COc1cccc(CN2C(=O)NC(C)(C3CCN(Cc4cc(Cl)ccc4O)CC3)C2=O)c1OC (stereo unspecified) | - | - | 0 | - | 0 | 0
Cn1c(SCc2ccc(F)cc2Cl)nc2ccccc2c1=O | ? | ? | 0 | ? | ? | 0
CCOc1ccc(CN(C)C(=O)[C@H](Cc2ccccc2)NC(=O)OCc2ccccc2)cc1OC | 8.9µM | 0 | ? | 4.5µM | 20µM | 0
CCOC(=O)c1cnc2ccccc2c1Nc1ccc(N2CCOCC2)cc1 | 0 | 0 | 0 | 0 | 0 | 0
O[Si](CCCN1CCCCC1)(c1ccc(F)cc1)C1CCCCC1 (stereo unspecified) | 5.2µM | 0 | 0 | 2.8µM | ? | 0
Cc1ccc(S(=O)(=O)c2cnc(-c3ccccc3)[nH]c2=O)cc1 | - | - | 0 | - | - | 0
O=C(O)CNc1nc(-c2ccccc2)nc2ccccc12 | 0 | 0 | 0 | 0 | 0 | 0
COc1ccccc1CNC(=O)CN(C)c1nn2c(=O)cc(C)nc2s1 | 0 | 0 | 0 | 0 | 0 | 0
CCC[C@H]1[C@@H](NC(=O)Nc2ccc(C(F)(F)F)cc2)CC[C@@]23CCCN2C(=O)CCC[C@@H]13 | - | 0 | - | - | - | -
Cc1[nH]c2ccccc2c1C1(O)C(=O)N(Cc2ccccc2Cl)c2ccccc21 (stereo unspecified) | ? | ? | 0 | 0 | ? | 0
Cc1c(C(=O)Nc2cccc(F)c2)oc2c1-c1nn(Cc3c(F)cccc3Cl)cc1CC2 | 0 | 0 | 0 | - | 0 | 0
COc1ccc(NC(=O)C2=C(C)Nc3nc(SCc4ccccc4)nn3C2c2cc(OC)ccc2OC)cc1 (stereo unspecified) | ? | -82 | 0 | - | 0 | 0
CN(C)c1ccc(C(C[N+](=O)[O-])c2c(N)n(C)c(=O)n(C)c2=O)c(F)c1C#N (stereo unspecified) | - | - | - | - | 35.5µM | -
Cc1nn(CC(=O)NCc2ccccc2Br)c(=O)c2cc3occc3n12 | - | 0 | 0 | 0 | 0 | 0
O=C(C(Cl)Cl)N1c2ccccc2OCC1c1ccccc1 (stereo unspecified) | 0 | -61 | - | 0 | ? | -
SMILES | LASV entry inh | HCMV inh | VACV mCherry inh | Marburg entry inh | FMDV antiviral | Vaccinia Venus
Cc1ccc(C2C3=C(CC(C)(C)CC3=O)NC3=C2C(=O)c2ccccc23)cc1 (stereo unspecified) | ? | -65 | 0 | ? | 0 | ?
COc1ccccc1CNC(=O)CSCc1cnn(-c2ccccc2)c1-n1cccc1 | ? | 0 | - | 0 | ? | -
COc1ccc(N(C(=O)c2ccco2)C(C(=O)NC2CCCCC2)c2cccs2)cc1OC (stereo unspecified) | ? | 0 | - | 0 | 0 | 0
CCOC(=O)c1sc(NC(=O)c2ccccc2)cc1C | ? | 0 | - | ? | 0 | -
O=Cc1ccnc2ccccc12 | - | - | 0 | - | - | 0
CCO[C@H]1OC(C(=O)NCc2nc3ccccc3[nH]2)=C[C@@H](C)[C@@H]1CCCO | - | -62 | 0 | - | 0 | 0
Nc1c(Cl)ncnc1N/N=C/c1ccc2ccccc2n1 | ? | -98 | 2.8µM | 16µM | 0 | ?
CCCS(=O)(=O)NCc1c(C)ncc2c1CCN(C(=O)c1ccc3[nH]c4c(c3c1)CCCC4)C2 | - | - | 0 | - | 0 | 0
CN(C)CCNS(=O)(=O)c1ccc(N2CCN(c3ccc(F)cc3)CC2)c([N+](=O)[O-])c1 | ? | -76 | 0 | 18µM | ? | ?
CC(C)C[C@@H]1COc2cc(N3CCOCC3)ccc2S(=O)(=O)N1 | - | 0 | - | - | - | -
COC(=O)C1=CN(Cc2ccccc2)C=C(C(=O)OC)C1c1cc(F)ccc1F | 7.08µM | 0 | 0 | 0 | 0 | 0

High-throughput results as filed in PubChem BioAssay.
